From PubChem BioAssay
The list is not random: actives were taken first. Their share in the collection is about 12%.
PLK1 PBD block – blocks phosphopeptide binding to human PLK1 polo-box domain; P53350; Plk1 PBD binding of FITC phosphopeptide, fluorescence polarization; Potency, µM, for the others: max response, negative = inhibition, most hits filed as inhibitors; actives 2.8% (n = 360,000); AID 720504; also: potency is read from the fitted curve at half-maximal effect; series mostly up to about 57 µM; % is scaled to controls: 0 for no effect and ±100 for the full control effect; nearly all actives have a fitted effect of over 65% in size
PI5P4Ka inh – inhibitors of human PI5P4K alpha; P48426; actives 1.2% (n = 330,000); PI5P4Kalpha enzyme, ADP-Glo luminescence, 60 min; hits give low values; max response, %; AID 652105; active = max response of -50% or lower; inconclusive = between -30% and -50%; inactive = -30% or higher; also: value at the top dose of about 77 µM; % is scaled to controls: 0 for no effect and ±100 for the full control effect
Target sequence (P48426 whole entry, looked up): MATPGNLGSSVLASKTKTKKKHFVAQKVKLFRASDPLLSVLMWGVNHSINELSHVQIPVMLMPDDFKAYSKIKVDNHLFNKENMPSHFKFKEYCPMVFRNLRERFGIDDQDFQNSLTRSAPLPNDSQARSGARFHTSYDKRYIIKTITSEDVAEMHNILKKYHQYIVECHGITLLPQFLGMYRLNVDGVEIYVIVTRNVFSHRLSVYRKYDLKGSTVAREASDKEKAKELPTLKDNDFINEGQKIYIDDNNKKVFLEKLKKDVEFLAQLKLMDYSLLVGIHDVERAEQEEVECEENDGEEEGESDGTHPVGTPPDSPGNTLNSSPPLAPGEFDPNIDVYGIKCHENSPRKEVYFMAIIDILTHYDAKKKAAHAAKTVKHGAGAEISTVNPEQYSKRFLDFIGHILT
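Human PI5P4Kalpha with substrate in 0.038 M HEPES pH 7.4, 0.28 mM EGTA, 0.1% CHAPS, 5% DMSO; reaction started with 5 microM ATP (final), 60 min at room temperature. ADP formed read by ADP-Glo luminescence.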
JMJD2A Tudor – JMJD2A Tudor domain (human) inhibition; O75164; AlphaScreen JMJD2A-Tudor / H3K4me3 peptide binding; Potency, µM (top dose mostly 114 µM), without a hit: top-dose activity change, negative = inhibition, hits mostly inhibitors; actives 4.4% (n = 390,000); AID 504339; also: potency is read from the fitted curve at half-maximal effect; % is scaled to controls: 0 for no effect and ±100 for the full control effect; nearly all actives have a fitted effect of over 50% in size
HP1b binding inh – blocks HP1-beta chromodomain binding to methylated histone tails | P83916 | AlphaScreen HP1-beta / biotin-H3K9me3 peptide binding | Potency, µM (highest dose often 114 µM), for inactives: at the highest dose activity change, negative = inhibition, hits mostly inhibitors | actives 0.56% (n = 390,000); also: potency is read from the fitted curve at half-maximal effect; nearly all actives have a fitted effect of over 70% in size
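AlphaScreen: HP1-beta (50 nM) preformed 30 min with biotin-H3(1-18)K9me3 peptide (50 nM) in PBS pH 7.4, 0.01% Tween-20. Compound added for 30 min at RT, then streptavidin donor/nickel chelate acceptor beads (10 ug/mL) for 30 min.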
G9a block – G9a (human) methyltransferase inhibition. Q96KQ7. G9a H3K9 monomethylation, AlphaScreen, 2 h. Potency, µM (top dose mostly 102 µM), for the others: top-dose activity, negative = inhibition, actives largely listed as inhibitors. actives 8.8% (n = 350,000); also: potency is read from the fitted curve at half-maximal effect; % is scaled to controls: 0 for no effect and ±100 for the full control effect; nearly all actives have a fitted effect of over 75% in size
Target sequence (Q96KQ7 913-1193 limits assumed): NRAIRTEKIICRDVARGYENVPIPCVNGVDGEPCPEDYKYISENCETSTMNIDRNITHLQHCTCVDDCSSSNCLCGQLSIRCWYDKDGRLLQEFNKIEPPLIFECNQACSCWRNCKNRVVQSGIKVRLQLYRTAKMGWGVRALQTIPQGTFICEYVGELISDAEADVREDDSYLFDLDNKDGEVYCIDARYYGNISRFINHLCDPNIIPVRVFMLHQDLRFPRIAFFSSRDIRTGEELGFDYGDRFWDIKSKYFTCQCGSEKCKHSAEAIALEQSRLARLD
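Quantitative HTS format: methyltransferase activity on a biotin-tagged H3K9 peptide is measured by AlphaScreen, using a rabbit anti-monomethyl-H3K9 antibody with streptavidin donor and anti-IgG acceptor beads. Final levels are 20 nM enzyme, 500 nM peptide, 20 uM SAM; 2 h RT.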
BAZ2B block – inhibitors of human BAZ2B bromodomain. AlphaScreen BAZ2B-H3K14Ac peptide displacement. actives 4.4% (n = 360,000). Q9UIF8. Potency, µM (titrated, usually from 114 µM), for inactives: at the highest dose activity change, negative = inhibition, hits mostly inhibitors; also: potency is read from the fitted curve at half-maximal effect; % is scaled to controls: 0 for no effect and ±100 for the full control effect; nearly all actives have a fitted effect of over 60% in size
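Complex of BAZ2B and biotin-H3K14Ac (50 nM apiece) forms over 30 min at RT, then faces library compounds up to 110 uM for another 30 min; AlphaScreen beads added, 20 min dark incubation, luminescence read.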
Starred values were filed as active, the others as inactive; ? = inconclusive; . = no result shown; ! = a repeat was not active; [ ] = another dose, or the depositor's remark. Unless noted, calls follow the shape of the dose curve; as a rule, active = well fitted curve in the direction sought with a large enough effect; inconclusive = small, poorly fitted or top-dose-only effect, or another doubt; inactive = no such curve, though single readings can be large; an effect the other way counts as inactive or inconclusive.

SMILES | PLK1 PBD block | PI5P4Ka inh | JMJD2A Tudor | HP1b binding inh | G9a block | BAZ2B block
CCC(C(=O)NCCCc1ccccc1)n1nc(C)c2c(C)n(-c3ccccc3)nc2c1=O (configuration not stated) | -9% | 0 | -27% | 42% | . | -5%
C#CCOCCOCCOCCNc1nc(N2CCN(C(=O)[C@H]([C@@H](C)CC)n3cc(CCC(=O)O)nn3)CC2)nc(N2CCN(C(=O)[C@H](CCCCN)n3cc(CCC(=O)O)nn3)CC2)n1 | -8% | 8 | -21% | 15% | . | .
CS(=O)(=O)Nc1cccc(-c2cn3c(n2)SCC3)c1 | ? | -3 | 56µM* | ? | -32% | -34%
COc1ccc(NC(=O)CSc2nnc(-c3cccnc3)o2)c(OC)c1 | 21µM* | -4 | -10% | -21% | 21%[0.501 µM] | 2%
O=C(Nc1ccccc1N1CCCCC1)c1ccc(-c2cc(Cl)ccc2Cl)o1 | 3% | -3 | 23% | 28% | . | .
N#CCc1ccc(C(=O)c2ccccc2F)s1 | 1% | -29 | -12% | 15% | ? | 50µM*
CCn1c(CSc2nnc(-c3ccncc3)n2CCOC)nc2cc(C(=O)O)ccc21 | -7% | -4 | 3% | 36% | -32% | -22%
O=C(COc1ccc(Br)cc1)N1CCc2ccccc21 | 5% | 5 | 6% | 32% | 71µM* | 3%
Cc1ccc(Cl)cc1NC(=O)C(NS(=O)(=O)c1cccc2nsnc12)c1ccccc1 (configuration not stated) | . | . | ? | -7% | ? | .
COc1ccc(OC)c(-n2c(-c3ccc(O)cc3O)n[nH]c2=S)c1 | -26% | ? | 4µM* | 10% | . | -8%
N#Cc1ccccc1NC(=O)COC(=O)c1c[nH]c2ccccc12 | -5% | 2 | -5% | 11% | ? | 2%
CCN(CC)CCNC(Cc1ccccc1)c1cccc(OC)c1 (configuration not stated) | -6% | 16 | -19% | 1% | . | .
CCc1nc2c(OCc3cc(Cl)cc(Cl)c3)cccn2c1N(C)C(=O)Nc1ccccc1OC | -15% | 0 | . | . | . | .
Cc1cccc(Nc2nc(N)c([N+](=O)[O-])c(NCCO)n2)c1 | -9% | -27 | -21% | 45% | -6% | -5%
COc1ccc(C2(c3ccc(O)cc3O)CC(c3ccccc3Cl)NC(=S)N2)cc1 (configuration not stated) | -26% | -18 | 50µM* | ? | ? | 28µM*
CCc1ccccc1NC(=O)Cn1c(=O)n(Cc2ccc(OC)cc2)c(=O)c2oc3ccccc3c21 | . | . | -13% | 6% | 2%[59 µM] | -4%
COc1ccc(Cl)cc1NC(=O)CCS(=O)(=O)c1cccc2nonc12 | . | . | -22% | 29% | -23%[59 µM] | -18%
CC(=O)c1ccc(OCc2cn(CC(=O)c3ccc(O)cc3)nn2)c(C)c1 | -6% | -4 | . | . | . | .
COc1ccc2[nH]cc(CCNc3nc(-c4c(C)noc4C)nc4ccccc34)c2c1 | . | . | . | . | 7%[0.501 µM] | .
COc1ccc(Oc2ncc3nc(-c4cccc(C#N)c4)c(=O)n(Cc4cccc(OC)c4)c3n2)cc1 | . | . | . | . | 11%[0.501 µM] | .
O=C(NCc1ccccc1OC(F)(F)F)C1CCC(=O)N(CCCN2CCOCC2)C1 (configuration not stated) | 7% | 2 | . | . | . | .
O=C(/C=C/Nc1ccccc1F)c1cccs1 | 2% | 1 | -8% | 28% | 32µM* | 1%
O=S(=O)(c1cccc(Br)c1)N1CCN(c2nc(-c3cccs3)nc3ccccc23)CC1 | . | . | -10% | 13% | . | .
CCCCc1nc2sc3c(SCCN(C)C)ncnc3c2c2c1CCC2 | -6% | -6 | 50µM* | -22% | ? | -27%
COC(=O)CSc1nc2sc3c(c2c(=O)n1-c1ccc(OC)cc1)CCN(C)C3 | -12% | 3 | -25% | -6% | 12% | -7%
SMILES | PLK1 PBD block | PI5P4Ka inh | JMJD2A Tudor | HP1b binding inh | G9a block | BAZ2B block
FC(F)(F)c1ccccc1-c1cc(NCCN2CCOCC2)ncn1 | . | . | . | . | 39%[0.501 µM] | .
CC(=O)OC1CCC2(C)C3=C(CCC2C1(C)C)[C@]1(C)CCC(C(C)CCC=C(C)C)[C@]1(C)CC3 (some centres not stated) | . | . | . | . | -2%[2.33 µM] | .
CCOc1ccc(Cc2n[nH]c(=S)n2N)cc1 | ? | 5 | 8.9µM* | ? | ? | -31%
COc1cc(CNC(=O)CCCC(=O)c2ccccc2)cc(OC)c1OC | 24µM* | 1 | -29% | 28% | 10%[12.7 µM] | -3%
CCc1ccc(C(=O)c2cn(CC(=O)Nc3ccc(F)c(F)c3)c3cc(OC)c(OC)cc3c2=O)cc1 | . | . | -23% | 12% | -7%[59 µM] | 79µM*
Cc1ccc(C2(C)NC(=O)N(CC(=O)Nc3ccc(S(=O)(=O)Nc4nccs4)cc3)C2=O)cc1 (configuration not stated) | -18% | 0 | -23% | -7% | ? | -28%
COc1cccc(C(=O)Nc2nc3c(s2)CCCC3)c1 | . | . | ? | -13% | 10µM* | ?
COc1ccc(N2CCN(C(=O)c3sc4nc5n(c(=O)c4c3C)CCC5)CC2)cc1 | . | . | -13% | 48% | 5%[59 µM] | 4%
O=C(Nc1nc2ccc(Cl)cc2s1)c1ccco1 | 0% | 0 | -7% | 22% | -31%[59 µM] | 3%
Cc1ccc(Nc2c(-c3ccccn3)nc3cccc(C)n23)cc1 | ? | -1 | -35%[11.4 µM] | ? | 20%[59 µM] | 16µM*
O=C(CCc1ccc(S(=O)(=O)NC2CCCCC2)cc1)Nc1ccccc1 | 27µM* | -12 | -13%[11.4 µM] | -7% | 9%[2.33 µM] | 3%
CCNC(=O)c1ccc(C2SCC(=O)N2CCc2ccccc2)cc1 (configuration not stated) | -2% | 0 | 7% | 24% | 2%[59 µM] | 12%
NC(=O)c1ccc(NC(=O)COC(=O)c2ccc(Cl)nc2)cc1 | -1% | -4 | -3% | 24% | 7.9µM* | 1%
CCN(CC)S(=O)(=O)c1cccc(-c2n[nH]c(=S)n2C)c1 | -15% | -18 | 18µM* | ? | ? | -19%
COCCCNC(=O)Nc1ccc(Br)cc1Cl | -4% | . | -13% | 12% | -3%[12.7 µM] | 9%
CCOC(=O)CN1C(=O)S/C(=C/c2ccco2)C1=O | -6% | 3 | 3% | 24% | ? | ?
NS(=O)(=O)c1ccc(CCNC(=O)CNCCc2ccc(C(F)(F)F)cc2)cc1 | -2% | 3 | 18µM* | -7% | -1% | 50µM*
Brc1cccc(CNn2cnnc2)c1 | -12% | -1 | -11% | -3% | . | .
